# Values joined by “and” are separate entries in the source; they are usually repeats but may differ in a detail not shown here. Equal values may be shown once. Out of some 350,000 compounds screened, about 5,500 (1.6%) were called active.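 Rule for the calls: active = significant combined selectivity score with lowered wild-type GFP, culture density cut under 30%, mutant RFP and density less affected; inactive = any of these conditions unmet.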 Many of the other results were omitted from the sample, so actives are more common in it than they were.
# Test: reduced GFP signal of wild-type E. coli, primary screen, bacterial rRNA inhibitor project, GFP/RFP fluorescence, OD600, single point (AID 720706)
# Details: E. coli WT GFP vs humanized-ribosome RFP mutants, 24 h; GFP signal change (wild-type ribosome): stronger effect = lower value, DMSO median 0, no signal -100; OD600 change: measured here: OD600 growth, DMSO median 0, no signal -100; RFP signal change: measured here: RFP humanized mutant strains, DMSO median 0, no signal -100, concentration not given here
SMILES,GFP signal change (wild-type ribosome),OD600 change,RFP signal change
O=[N+]([O-])c1cc(Br)c(O)c(/C=N/Nc2nc3ccccc3s2)c1,-26.6% (active),-18.1%,3.75%
COc1ccc(C(C)=O)cc1COc1ccc(Cl)c(C)c1,-21% (active),2.55%,1.65%
CC(C)NC(=O)Nc1ccc2c(c1)CC(=O)N([C@@H](C)CO)C[C@@H](C)[C@H](CN(C)Cc1ccc(C(F)(F)F)cc1)O2,2.02% (inactive),-34.5%,-0.097%
CCOc1ccccc1Nc1ccc(C(=O)O)cc1[N+](=O)[O-],1.23% (inactive),-10.5%,-0.853%
COc1cccc(S(=O)(=O)N2[C@@H]3CNC[C@H]2C3c2ccc(-c3ccccc3OC)cc2)c1 (stereo partly drawn),-57.9% (inactive) and 6.81% (inactive),-76.9% and 4.62%,-12.3% and 0.158%
COc1ccc2c3c(n(C)c2c1)[C@@H](CO)N(C(=O)c1cnccn1)CC31CCN(C(C)=O)CC1,4.42% (inactive),18.1%,-2.67%
Cc1cccc(CSc2nc3c(c(=O)n2C)SCC3)c1,-33.5% (active),-21%,-2.49%
COCC(=O)N(C)C[C@H]1[C@@H](c2ccccc2)[C@H](CO)N1C(=O)Cc1ccncc1,4.17% (inactive),8.74%,0.341%
Cc1n[nH]c(C)c1S(=O)(=O)N1CCCC(C(=O)Nc2ccc(Br)cc2)C1 (stereo not drawn),-18.5% (active),-8.94%,2.17%
CC(=O)Nc1ccc(OC(=O)COc2ccc(Br)cc2)cc1,18.1% (inactive),16.8%,1.93%
CN1c2ccc(Br)cc2[C@@H]2[C@@H](CCN2C(=O)C2CCCC2)[C@H]1CO,-37% (inactive),-68.3%,0.745%
CC(C)(C)[S@@](=O)N1Cc2cc(C(=O)O)nc(-c3cccc(-c4cccc(F)c4)c3)c2[C@H]1CCO,4.83% (inactive),5.04%,0.24%
COC(=O)[C@@]1(C)[C@H]2C(=O)N(Cc3ccccc3)C(=O)[C@H]2[C@H]2CN=C(SCC3CC3)N21,-47.6% (inactive),-80%,-15.4%
Cc1ccccc1OS(=O)(=O)c1cccc([N+](=O)[O-])c1,-22.9% (active),-15.1%,-4.54%
CCCN1[C@H](C(=O)N[C@H](C)c2ccccc2)[C@@H](CO)[C@@H]2Cn3c(ccc(-c4ccccc4)c3=O)[C@@H]21,-1.92% (inactive),-37.1%,14.2%
O=C(N/N=C/c1cccc(O)c1)c1cc2c(ccc3ccccc32)o1,-16.9% (inactive),-25.4%,6.33%

SMILES,GFP signal change (wild-type ribosome),OD600 change,RFP signal change
Cc1[nH]c2ccc(C(=O)N3CCN(C)CC3)cc2c1C,6.6% (inactive),11%,3.29%
Cc1ccccc1NC(=O)c1cc(S(=O)(=O)Nc2cccc(C(=O)O)c2)ccc1Cl,9.89% (inactive),8.39%,-0.677%
C[C@@H]1CN([C@@H](C)CO)S(=O)(=O)c2ccc(-c3ccc(F)cc3)cc2O[C@H]1CN(C)C(=O)c1ccccc1F,-8.04% (inactive),-21%,-3.3%
COc1ccccc1S(=O)(=O)N[C@@H]1CC[C@H](CCn2cc(C3CCCC3)nn2)O[C@H]1CO,1.1% (inactive),3.92%,-3.27%
O=C(C1CCCC1)N1CC(=O)N2[C@H](CO)[C@H](c3ccc(Br)cc3)[C@@H]2C1,-0.977% (inactive),-0.944%,0.246%
CC(C)NC(=O)Nc1ccc2c(c1)C(=O)N(C)[C@@H]1CC[C@H](CC(=O)NCC3CCCCC3)O[C@@H]1CO2,-0.35% (inactive),-6%,0.584%
COc1ccc(/C=N/N(C)C2=NS(=O)(=O)c3ccccc32)cc1OC,14.8% (inactive),9.54%,-0.4%
O=C(C[C@@H]1C[C@H]2c3cc(NS(=O)(=O)c4ccc(F)cc4)ccc3O[C@H]2[C@H](CO)O1)NCCc1ccccc1,0.771% (inactive),-17.4%,2.06%
C[C@H]1CN([C@@H](C)CO)C(=O)c2cc(NS(C)(=O)=O)ccc2O[C@@H]1CN(C)S(=O)(=O)c1ccc(Cl)cc1,2.05% (inactive),0.615%,0.846%
O=S(=O)([N-]c1nc2ccccc2nc1-[n+]1ccc(Cc2ccccc2)cc1)c1ccc(Br)s1,-29.2% (active),-18.6%,-0.481%
COC(=O)c1ccc(CSc2nc3ccccc3c(=O)n2-c2cccc(OC)c2)o1,1.15% (inactive),-0.729%,0.461%
S=C(NCC1CCCO1)N1CCN(c2ccc(Cl)c(Cl)c2)CC1 (stereo not drawn),-56.8% (inactive),-79.1%,-18.4%
C[C@H](CO)N1C[C@H](C)[C@H](CN(C)S(=O)(=O)c2cccs2)Oc2c(NS(=O)(=O)c3ccc(Cl)cc3)cccc2C1=O,-5.17% (inactive),-6.49%,3.43%
CSCC[C@H](NC(=O)N1CCn2c1nc1ccccc12)C(=O)NCc1ccc2c(c1)OCO2,-1.83% (inactive),-3.03%,3.82%
COc1ccc(OC)c(NC(=O)CSc2nc(-c3ccccc3)cc(=O)[nH]2)c1,-0.85% (inactive),-0.395%,-1.33%

# From PubChem BioAssay AID720706 (Broad Institute, 2013)
